The campaign covered roughly 300,000 compounds. About 5,200 (1.7%) were called active.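 How the source made its calls: active means mean replicate activation of at least 50% with a set share of replicates each reaching 50%; inconclusive means only one of those two conditions met; inactive means mean below 50% and too few replicates reaching it.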 For the sample, actives were picked, then their nearest neighbours and some compounds at random.

A short description of the test: HSF-1 response element luciferase induction – NIH3T3-HGL cells, MG132 stress, luminescence, single point, primary screen (AID 504408).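 Further: 0% = median of the neutral control wells and 100% = twice that signal.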 The conditions noted are these: NIH3T3-HGL HSF-1 luciferase reporter, MG132, 8 h; at 9 µM; hits give high values.
In the case of `CCOc1ccc(CN(CCCl)CCCl)cc1C(=O)OC`, the activation was 68.2% (active).

Regarding `O=C(CSC1c2ccccc2-c2ccccc21)N/N=C/c1ccccc1`, the activation was -4.94% (inactive).

`O=C(O)C1CSC(c2cccnc2)N1` (stereo not given): the activation was 3.54% (inactive).

With `COc1ccc(-n2c(-c3ccccc3)nc3ccccc3c2=O)cc1`, the activation is -4.8% (inactive).

Turning to `C=CCn1c(O)c(/C=N/N2CCOCC2)c(=O)[nH]c1=S`, the activation was 35% (inactive).

On to `O=C(NC(=S)N1C[C@H]2C[C@H](C1)c1cccc(=O)n1C2)c1ccc(F)cc1`, for which the activation was -0.361% (inactive).

On to `O=C1NC(=O)N(Cc2ccco2)C(=O)/C1=C\c1ccc(-c2ccc(F)cc2)o1`, for which the activation was 14.8% (inactive).

Turning to `CN(C)CC1Oc2ccccc2OC1(O)c1ccccc1` (stereo not given), the activation is 89.4% (active).

On to `O=C(COC(=O)c1ccccc1)Nc1ccc(Cl)cc1C(=O)c1ccccc1`, for which the activation is -9.79% (inactive).

As to `COC(=O)C(c1ccccc1)N1CCCCCC1` (stereo not given), the activation is 1.63% (inactive).

As to `O=C1NC(=O)N(CCc2ccc(F)cc2)C(=O)/C1=C/C=C/c1ccccc1`, the activation is 196% (active).

Turning to `CC[C@H]1CC2CN3CCc4c([nH]c5ccccc45)C(C(=O)OC)(C2)C13` (stereo not given in full), the activation was 3.35% (inactive).

Turning to `COc1ccc(C2NCc3ccc4c(c3-n3cccc32)OCO4)cc1OC` (stereo not given), the activation was 4.67% (inactive).

On to `CCOC(=O)C1SC2(C(F)(F)C(F)F)CC1(O)c1c(c(OC)c3occc3c1OC)O2` (stereo not given), for which the activation is -4.08% (inactive).

Consider `CCCOC(=O)C1C2c3ccccc3C(c3ccccc32)C1C(=O)O` (stereo not given), for which the activation was -7.72% (inactive).

For `CC12CCC3C(CCC4CC(=O)CCC43C)C1CC(=NO)C2=O` (stereo not given), the activation is -22.3% (inactive).

With `CNC(=O)O/N=C(\N)Cc1csc2ccc(Cl)cc12`, the activation was 27.8% (inactive).

Regarding `COC(=O)N1C(c2ccccc2)C1c1ccccc1` (stereo not given), the activation was 50.1% (active).

For the compound `O=C(O)COc1ccccc1/C=C1\C(=O)NC(=O)N(CCC2=CCCCC2)C1=O`, the activation was 10% (inactive).

In the case of `O=C(CCN1CCCCC1)NCC(=O)Nc1ccc(Br)cc1C(=O)c1ccccc1`, the activation was -6.9% (inactive).

The record behind these values is PubChem BioAssay AID504408 (Broad Institute, 2011).
